A selection: hits, their analogues and other compounds. The true share with any hit is near 7.3%.
AmpC detergent: AmpC beta-lactamase inhibition with detergent present; P00811; AmpC hydrolysis of nitrocefin, absorbance 480 nm, 0.01% Triton; Potency, µM (top dose mostly 114 µM), hits mostly inhibitors; 370,000 tested, 0.041% active; also: nearly all actives have a fitted effect of over 25% in size
Target sequence (P00811 whole entry, looked up): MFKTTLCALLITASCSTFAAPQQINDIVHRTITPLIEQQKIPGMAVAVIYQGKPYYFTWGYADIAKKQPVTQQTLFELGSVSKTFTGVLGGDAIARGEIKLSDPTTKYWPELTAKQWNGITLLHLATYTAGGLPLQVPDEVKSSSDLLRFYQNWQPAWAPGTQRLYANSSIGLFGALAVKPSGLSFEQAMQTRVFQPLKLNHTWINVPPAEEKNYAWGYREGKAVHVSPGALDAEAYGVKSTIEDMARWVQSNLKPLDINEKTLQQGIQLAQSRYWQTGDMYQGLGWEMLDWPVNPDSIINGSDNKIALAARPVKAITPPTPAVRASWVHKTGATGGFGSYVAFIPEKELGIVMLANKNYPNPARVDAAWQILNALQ
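AmpC (5.3 nM in the dispensed reagent) in 20 mM phosphate pH 7.0 with 0.01% (detergent screen) or 0.0001% Triton X-100 was preincubated with compounds for 15 min at room temperature. Nitrocefin was then added from an 800 uM solution, and hydrolysis was followed at 480 nm.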
HCV inh: HCV inhibition; Huh7.5.1 HCVcc-Cre infection, luciferase reporter, 44 h; Potency, µM (highest dose often 41.8 µM), most hits filed as inhibitors; 340,000 tested, 3.4% active
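HCVcc-Cre virus at an moi near 0.5 was added right after compound to cells cultured 4 h from seeding (1,000 cells/well). Luciferase activity was determined 44 h later, 15 min after substrate addition at RT.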
HCMV antiviral: human cytomegalovirus inhibition; HFF cells, HCMV-luciferase reporter, 72 h; hits give low values; activity change, negative = inhibition, % at 57.5 µM; 410,000 tested, 4.5% active; AID 1259415; in the data active = activity change below about -60%; inconclusive = no clear call, values can overlap the other calls; inactive = above about -39%
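After 16 h attachment at 37C, HFF cells received test compound and HCMV-luciferase (1 PFU/cell); reporter luminescence read 72 h later, data normalized against buffer-only and known inhibitor Salinomycin.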
FMDV inh: blocks foot and mouth disease virus. FMDV antiviral cell-based qHTS. Potency, µM (highest dose often 57.9 µM), hits mostly inhibitors. 410,000 tested, 1.2% active. AID 1159524; calls by dose curve; tested in HEK293T cells; also: read-out not given here; nearly all actives have a fitted effect of over 45% in size
AmpC inh no detg: blocks E. coli AmpC beta-lactamase in detergent-free assay; P00811; Potency, µM (titrated, usually from 57.1 µM), usual class: inhibitors; 330,000 tested, 0.52% active; AID 485341; AmpC nitrocefin hydrolysis, absorbance 480 nm, 0.0001% Triton; also: nearly all actives have a fitted effect of over 20% in size
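AmpC (5.3 nM in the dispensed reagent) in 20 mM phosphate pH 7.0 with 0.01% (detergent screen) or 0.0001% Triton X-100 was preincubated with compounds for 15 min at room temperature. Nitrocefin was then added from an 800 uM solution, and hydrolysis was followed at 480 nm.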
Numbers stand for hits; n = inactive; u = inconclusive; x = no result given; ! = not active in a repeat; [ ] = another dose, or the depositor's remark. Unless noted, calls follow the shape of the dose curve; as a rule, active = well fitted curve in the direction sought with a large enough effect; inconclusive = small, poorly fitted or top-dose-only effect, or another doubt; inactive = no such curve, though single readings can be large; an effect the other way counts as inactive or inconclusive.

SMILES	AmpC detergent	HCV inh	HCMV antiviral	FMDV inh	AmpC inh no detg
CCc1cc(C(=O)N2CCc3c([nH]c4ccccc34)C2c2ccc(OC)cc2F)no1 (centres undefined)	n	u	-64	n	n
CCN1CCN(Cc2ccc(NC(=O)c3ccc(C)c(NC(=O)c4cccc5[nH]ccc45)c3)cc2C(F)(F)F)CC1	n	n	-98.7!	17.8µM!	n
Cc1cc(C)c(S(=O)(=O)/N=C2/C=C(SCC(=O)O)C(=O)c3ccccc32)cc1C	n	u	x	n	15.8µM
COc1ccc(CNCc2c(C(=O)O)n(Cc3ccc(F)cc3)c3cc(C)ccc23)cc1OC	n	x	-68	n	x
Cc1ccc2[nH]c(CCN(C)C)c(CN3CCOCC3)c2c1	n	u	n	n	n
CCN1CCN(c2cc(C)c3cc(NC(=O)c4ccc(OC)c(OC)c4)ccc3n2)CC1	u	11µM	u	n	n
Cc1cc(C)c(NC(=O)Cn2c(=O)n(Cc3ccco3)c(=O)c3ccc(C(=O)NC4CCCC4)cc32)c(C)c1	n	x	n	n	x
CC1=NN(c2nc(-c3ccc(C)cc3)cs2)C(=O)C1N=Nc1ccc2ccccc2c1 (centres undefined)	n	n	n	n	n
Cc1cc(C(=O)C(=O)Nc2nnc(C(C)C)s2)c(C)n1-c1ccccc1	n	x	-87	u	x
N#Cc1cccc(NC(=O)CNc2cccc(S(=O)(=O)N3CCCC3)c2)c1	n	2.5µM	n	n	n
CSc1ccccc1NC(=O)COC(=O)c1ccc(-n2nc(C)cc2C)cc1	x	n	-106.6	n	n
COc1cccc(C(C(=O)NC(C)(C)C)N(Cc2ccc(C)cc2)C(=O)CCC(=O)Nc2cc(C)on2)c1OC (centres undefined)	n	11.2µM	n	u	n
Cn1c(=O)c2c(ncn2CC(=O)OCC(=O)NCc2ccc(F)cc2)n(C)c1=O	x	x	-64.9	n	x
CCCNC(=O)CSc1nc(-c2cccs2)cc(C(F)(F)F)n1	n	3.98µM	n	n	n
Cc1ccc(O)c(NC2=C(Cl)C(=O)N(Cc3ccccc3)C2=O)c1	n	n	n	n	n
COc1ccc(C2c3[nH]c4ccccc4c3CCN2C(=O)c2ccc(=O)n(C)n2)c(F)c1 (centres undefined)	n	n	n	n	n
CN(C)S(=O)(=O)c1cccc(NC(=O)c2ccc(S(=O)(=O)N3CCCC3)cc2)c1	n	10µM	n	n	n
CC(C)Oc1ccc(S(=O)(=O)N2CCOCC2)cc1NC(=O)CCCSc1ccccc1	n	11µM	n	n	n
Cc1cccc2nc3ccccc3cc12	x	n	n	n	x
Cc1ccc2c(c1)nnn2C1CCN(CC(=O)N(c2ccccc2)c2ccccc2)CC1	n	u	-70	n	n
C[C@H]1O[C@@H](O[C@H]2CC[C@@]3(C)C(CC[C@]4(C)C3C=CC3=C5CC(C)(C)CC[C@]5(CO)[C@H](O)C[C@]34C)[C@]2(C)CO)[C@H](O)[C@@H](O[C@@H]2O[C@H](CO)[C@@H](O)[C@H](O)[C@H]2O)[C@H]1O (some centres undefined)	x	n	n	n	n
C/C(=N\NC(=O)c1nnn(-c2nonc2N)c1CN(C)c1ccccc1)c1ccc(O)cc1	n	n	-60	n	25µM
COCCN(C(=O)CCC(=O)Nc1cc(C)on1)C(C(=O)NC(C)(C)C)c1ccccc1Cl (centres undefined)	n	n	-62.5	n	n
COc1ccccc1N=c1sc2ccccc2n1C	n	1.78µM	n	x	n
COc1ccccc1C1CN(Cc2cccc(OCCO)c2)Cc2ccccc2O1 (centres undefined)	x	x	x	n	x
SMILES	AmpC detergent	HCV inh	HCMV antiviral	FMDV inh	AmpC inh no detg
CC1CN(CC(=O)NCCc2ccncc2)Cc2ccccc2O1 (centres undefined)	x	x	x	n	x
Cc1cc(N2CCOCC2)nc2ccc(NC(=O)CCC(=O)N3CCN(c4ccccc4F)CC3)cc12	n	22µM	n	n	n
CCOC(=O)c1ccc(NC(=O)CN2CCc3ccccc3C2)cc1	u	n	n	n	n
NC(=O)c1ccsc1NC(=O)COC(=O)Cc1c[nH]c2ccccc12	u	u	n	20µM	n
CN(C)CC1CCC/C(=C/c2ccc(Cl)cc2)C1=O (centres undefined)	x	u	n	40µM	x
CCN1CCN(c2cc(C)c3cc(NC(=O)/C=C/c4ccc(C)cc4)ccc3n2)CC1	n	x	n	n	x
CC1Cc2nc(SCC(=O)N3CCCc4ccccc43)n(C)c(=O)c2S1 (centres undefined)	n	11.2µM	n	u	n
O=C(c1ccc2c(c1)N(Cc1cccc(Cl)c1)C(=O)c1ccccc1S2(=O)=O)N1CCCCCC1	n	x	-65	n	x
Cc1[nH]c2ccccc2c1C1(O)C(=O)N(Cc2ccc(Cl)cc2)c2ccccc21 (centres undefined)	n	x	-99	n	x
COC(=O)c1scc(S(C)(=O)=O)c1-n1cccc1	n	n	n	n	n
O=C(COc1cccc(Br)c1)Nc1ccc(Cl)c(S(=O)(=O)N2CCOCC2)c1	x	u	n	u	n

Screens: PubChem, National Center for Advancing Translational Sciences (NCATS)
